# H9c2 protect = modulators protecting cardiomyocytes from myocardial damage | actives 0.63% (n = 360,000) | H9c2 cardiomyocytes, H2O2 injury protection, ATPLite, 2 h | AID 588492 | protection from H2O2 cell death, % at 20 µM;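 active means compounds giving at least 50% protection of heart cells from peroxide-induced death in the single-dose screen, raw or plate-pattern-corrected value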
# FAS-TE inh = FAS thioesterase (human) inhibition; inhibition, % at 15 µM; AID 602261; P49327; actives 0.67% (n = 360,000); recombinant FAS-TE, OMFH fluorogenic substrate, fluorescence endpoint;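 active means compounds whose normalised, plate-corrected inhibition of enzyme fluorescence in the single-dose primary screen is 50% or more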
# PLC-beta3 inh = inhibitors of human phospholipase C beta3; Q01970; Purified PLC-beta3, fluorogenic substrate, fluorescence; inhibition, % at 12.2 µM; actives 0.18% (n = 370,000); AID 720704; in the data active means inhibition above about 11%
# Target sequence (Q01970 whole entry, looked up): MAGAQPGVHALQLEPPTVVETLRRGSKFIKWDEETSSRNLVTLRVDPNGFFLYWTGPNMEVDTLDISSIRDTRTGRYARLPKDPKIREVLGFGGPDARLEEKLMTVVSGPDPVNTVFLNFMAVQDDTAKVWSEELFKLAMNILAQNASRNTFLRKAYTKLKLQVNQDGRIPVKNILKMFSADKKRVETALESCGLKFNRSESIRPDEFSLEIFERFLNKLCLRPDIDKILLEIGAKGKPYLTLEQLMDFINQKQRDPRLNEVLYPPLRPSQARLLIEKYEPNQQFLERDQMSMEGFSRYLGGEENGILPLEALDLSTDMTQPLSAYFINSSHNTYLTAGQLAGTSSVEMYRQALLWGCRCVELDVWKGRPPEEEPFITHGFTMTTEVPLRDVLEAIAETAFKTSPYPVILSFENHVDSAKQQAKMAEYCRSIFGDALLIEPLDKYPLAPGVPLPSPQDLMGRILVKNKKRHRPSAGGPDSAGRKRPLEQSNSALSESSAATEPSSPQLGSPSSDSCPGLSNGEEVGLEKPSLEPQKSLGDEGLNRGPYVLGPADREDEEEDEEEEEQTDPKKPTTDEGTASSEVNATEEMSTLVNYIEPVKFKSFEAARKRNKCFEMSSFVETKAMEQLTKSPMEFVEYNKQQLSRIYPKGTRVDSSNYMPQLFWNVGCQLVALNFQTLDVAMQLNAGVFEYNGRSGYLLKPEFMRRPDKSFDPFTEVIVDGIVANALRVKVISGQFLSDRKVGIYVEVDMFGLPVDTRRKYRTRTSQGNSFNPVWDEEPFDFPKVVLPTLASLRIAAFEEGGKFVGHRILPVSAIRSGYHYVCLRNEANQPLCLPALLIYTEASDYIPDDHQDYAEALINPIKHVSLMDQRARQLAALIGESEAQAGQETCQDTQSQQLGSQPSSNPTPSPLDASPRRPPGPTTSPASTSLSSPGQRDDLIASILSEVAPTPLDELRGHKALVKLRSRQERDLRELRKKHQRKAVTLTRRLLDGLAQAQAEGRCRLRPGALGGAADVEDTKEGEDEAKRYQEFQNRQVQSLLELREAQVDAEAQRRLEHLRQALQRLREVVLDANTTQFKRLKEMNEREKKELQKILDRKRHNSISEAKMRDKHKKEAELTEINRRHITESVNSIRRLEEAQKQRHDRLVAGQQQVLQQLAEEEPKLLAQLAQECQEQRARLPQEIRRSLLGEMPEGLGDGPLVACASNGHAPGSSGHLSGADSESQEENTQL
# PLC-gamma1 inh = inhibitors of human phospholipase C gamma1 | P19174 | purified PLC-gamma1, fluorogenic substrate, fluorescence | inhibition, % at 12.2 µM | actives 0.84% (n = 370,000); in the data active means inhibition above about 9.5%
# A number is an active result; n = inactive; x = no result shown. Shown are actives, neighbours in structure and some others; about 2.2% of the full set was active somewhere.
SMILES,H9c2 protect,FAS-TE inh,PLC-beta3 inh,PLC-gamma1 inh
O=C(/C=C\c1cn(-c2ccccc2)nc1-c1ccc2c(c1)OCCO2)N1CCOCC1,60,n,n,n
O=C(Cn1[nH]c(=O)c2ccccc2c1=O)NC1CCN(Cc2ccccc2)CC1,70,n,n,n
CCCNC(=O)c1onc(CS(=O)(=O)c2cccc(OC)c2)c1C(=O)NCCC,n,n,n,n
CC(=O)Nc1cc(-c2cccc(NS(C)(=O)=O)c2)cn2c(-c3cccc(C(C)=O)c3)cnc12,78,n,n,n
O=C1c2cccc(OCc3ccc(F)cc3)c2CCN1Cc1ccc(F)cc1,n,n,n,11
Cc1ccc(-n2cc(-c3ccccc3)c3c(N4CCOCC4)ncnc32)cc1,57,n,n,n
O=C(NCc1ccccc1)C(=O)NCC(c1ccco1)N1CCOCC1 (stereo unspecified),n,n,x,x
Oc1cccc(/C=N/NC(=S)NCCN2CCOCC2)c1O,49,n,n,n
Cc1c(C(=O)N/N=C/c2c(O)ccc3ccccc23)nnn1-c1nonc1N,60,n,n,n
CCOC(=O)Cn1nnc(-c2ccc([N+](=O)[O-])cc2)n1,n,n,n,9.6
CN(CC(=O)Nc1cccc(F)c1)C(=O)CCCc1nc2ccccc2c(=O)[nH]1,60,n,n,n
COc1ccccc1/C=C1\SC(=S)N(CCC(=O)NNC(=O)c2ccccc2O)C1=O,60,n,x,x
O=C(N/C(=C/c1cccc([N+](=O)[O-])c1)C(=O)N1CCOCC1)c1ccccc1Br,n,n,n,n
CC(=O)Oc1ccccc1Cn1c(C)c(C(=O)NCc2cccc([N+](=O)[O-])c2)sc1=O,n,n,n,n
CC(C)N1CCCCC(NC(=O)c2cccc(C(F)(F)F)c2)C1=O (stereo unspecified),x,x,n,n
CCc1ccc(NC(=O)C2CCCN2c2nn3c(=O)cc(C)nc3s2)cc1 (stereo unspecified),n,n,n,n
Cc1cc(C2(O)C(=O)Nc3ccccc32)ccc1F (stereo unspecified),n,n,n,n
O=C(CSc1nnc(-c2ccccc2)n1-c1ccccc1)NN=Cc1ccc(-c2ccccc2)cc1,x,x,n,n
CCCCCc1cc(OC)cc2c1C(=O)OC(C)(C)O2,n,n,n,n
CCOC(=O)[C@]12CCCC3=C1N(CCC3)C(=O)[C@@H](CC(=O)NCc1ccc(OC)c(OC)c1)C2,x,x,n,n
CC1CCCC(NC(=O)CCNC(=O)c2ccc([N+](=O)[O-])cc2)C1C (stereo unspecified),n,n,n,n
COc1ccc(S[C@]2(C(=O)N3CCCC3)CC(=O)N(C(=O)CCc3ccccc3)[C@@H]2c2ccc(OC)cc2)cc1,x,x,n,n
COc1cccc(NC(=O)CN(C)C(=O)CCCc2nc3ccccc3c(=O)[nH]2)c1,64,n,n,n
O=C(OCC(=O)N1CCc2ccccc21)c1n[nH]c(=O)c2ccccc12,73,n,n,n
O=C(Cn1[nH]c(=O)c2ccccc2c1=O)NC1CCCCCC1,78,n,n,n
SMILES,H9c2 protect,FAS-TE inh,PLC-beta3 inh,PLC-gamma1 inh
CCn1c(CSc2nc3ccccc3s2)nnc1SCC(=O)c1ccc(O)c(O)c1,62.1,n,n,n
N#CC(c1ccc(N)cc1)C(CC(=O)c1ccccc1)c1ccccc1 (stereo unspecified),n,n,n,n
O=C(N/N=C/c1c(O)ccc2ccccc12)c1ccc[n+](CCO)c1,56,n,n,n
CC1(C)CC2CC(C)(CN2C(=O)COC(=O)c2n[nH]c(=O)c3ccccc23)C1 (stereo unspecified),60,n,n,n
CC(C)NC(=O)N[C@H]1C[C@@H]2O[C@H](CO)CC[C@@H]2O[C@@H]1CCc1ccc(-c2ccccc2F)cc1,x,x,n,n
Cc1cc(O)c(C)c(O)c1/C=N/NC(=O)c1cccnc1,51.3,n,n,n
Cc1ccc(C(=O)NNC(=O)C2CCN(S(=O)(=O)c3ccc(C)cc3)CC2)cc1,n,n,n,n
O=C(NC1CCc2ccccc21)c1cc(-c2ccc(Cl)cc2)nc2ccccc12 (stereo unspecified),x,x,n,n
CC(=O)OCC(=O)Nc1ccc([N+](=O)[O-])cc1Cl,n,n,n,n
COc1cc(/C=N/NC(=O)c2cccnc2)ccc1OS(=O)(=O)c1cc(C)ccc1C,62.3,n,n,n
C=CCN1C(=O)[C@@H](CC(=O)NCCCOC)[C@]2(C(=O)OCC)CCCCC/C=C/12,x,x,n,n
CCC[C@H]1[C@@H](NC(=O)c2cccc(Cl)c2)CC[C@@]23CCCN2C(=O)CCC[C@@H]13,x,x,n,n
COC(=O)c1cc2c(C)c(C)c3ccccn3c-2c1C(=O)OC,62,n,n,n
COc1cc2c(cc1OC)CN(c1nc(-c3cccnc3)nc3ccccc13)CC2,58,n,n,n
O=[N+]([O-])c1ccc(N/N=C/c2ccc(O)c(O)c2O)c(S(=O)(=O)N2CCOCC2)c1,n,n,n,10.6
O=C(Cn1[nH]c(=O)c2ccccc2c1=O)NNC(=O)c1ccccc1,62,n,n,n
Cc1sc2nc(CSCC(=O)N(C)CC(=O)Nc3ccc(F)cc3)[nH]c(=O)c2c1C,54,n,n,n
COc1ccc(CCCC(=O)N/N=C/c2cccc(OC)c2O)cc1C,53.4,n,n,n
Cc1cc(NC(c2ccc(Cl)cc2)c2ccc3cccnc3c2O)no1 (stereo unspecified),58,n,n,n
Cc1cccc(NC(=S)/N=C(\N)Nc2nc(C)c3ccc(C)cc3n2)c1,n,n,n,n
CC1CC(C)CN(S(=O)(=O)c2ccc(C(=O)Nc3nnc(-c4cccs4)o3)cc2)C1 (stereo unspecified),50,n,n,n
O=C(COc1ccc(Cl)cc1)NCc1n[nH]c(=O)c2ccccc12,80.8,n,n,n
COc1cc(/C=N/NC(=O)c2cccnc2)ccc1OS(=O)(=O)c1ccc(F)cc1,84.8,n,n,n
O=C(CCc1nc2ccccc2c(=O)[nH]1)NNC(=O)c1ccccc1Cl,56,n,n,n
CNC[C@H](CC1CCCCC1)NC[C@H](Cc1ccccc1)NCCC12CC3CC(CC(C3)C1)C2,n,n,n,10.0
SMILES,H9c2 protect,FAS-TE inh,PLC-beta3 inh,PLC-gamma1 inh
COC(=O)c1cc2ccccn2c2c(C(=O)OC)c(C(=O)OC)cc1-2,79,n,n,n
COc1cccc2cc(/C(=N/O)c3ccc(Br)cc3)oc12,n,n,n,n
Cc1ccccc1-c1ccc2c(c1)[C@@H]1C[C@H](N(C)C(=O)Nc3ccccc3)[C@H]([C@H](C)O)CN1CC2,x,x,n,n
O=C(CN1CCOCC1)N/N=C/c1c(O)ccc2ccccc12,69,n,n,n
CC(C)(C)OC(=O)NCCCCCNC(=O)c1[nH]cnc1C(=O)N[C@@H](CCCCNC(=O)OC(C)(C)C)C(=O)OC(C)(C)C,n,68,x,x
O=C(c1ccc2n[nH]nc2c1)N1CCN(c2ccc(C(F)(F)F)cn2)CC1,n,n,n,n
O=S(=O)(c1ccccc1)[C@@]1(c2ccccc2)C[C@@H]2ON=C(c3cccc(Br)c3)[C@@H]2C1,n,55.2,n,n
CC1=NN(c2cccc(C(=O)O)c2)C(=O)/C1=C\C=C\c1ccco1,n,n,n,23

# Assay outcomes: PubChem BioAssay, several laboratories
